{
  "source": "ChEMBL document CHEMBL1201862",
  "about": "“PubChem BioAssay data set” (2004)",
  "data": [
    {"assay": "A High Throughput Confirmatory Assay used to Identify Novel Compounds that Inhibit Mycobacterium Tuberculosis in the absence of Glycerol using Purified and Synthesized Compounds (6).; call rule not given here", "assay_type": "functional", "values": [
      {"smiles": "CO[C@H]1/C=C/O[C@@]2(C)Oc3c(C)c(O)c4c(O)c(c(C=NN5CCN(C)CC5)c(O)c4c3C2=O)NC(=O)/C(C)=C\\C=C\\[C@H](C)[C@H](O)[C@@H](C)[C@@H](O)[C@@H](C)[C@H](OC(C)=O)[C@@H]1C", "IC90": "> 20 nM (active)"},
      {"smiles": "COc1c(N2CCNC(C)C2)c(F)cc2c(=O)c(C(=O)O)cn(C3CC3)c12", "note": "(centres undefined)", "IC90": "> 170 nM (active)"},
      {"smiles": "CC(C)/N=c1\\cc2n(-c3ccc(Cl)cc3)c3ccccc3nc-2cc1Nc1ccc(Cl)cc1", "IC90": "> 230 nM (active)"},
      {"smiles": "CC[N+](C)(CC)CCCCOc1ccc2c(c1)C(=O)c1cc(OCCCC[N+](C)(CC)CC)ccc1-2", "IC90": "> 2700 nM (active)"}
    ]}
  ]
}
